For 13 compounds, Potency, max response and outcome results are on record in PubChem BioAssay (NCATS).

Records with an inconclusive call do not appear. A number with no mark means an inactive call. Activity calls are given as the source filed them. Calls follow the shape of the dose curve; as a rule, active = well fitted curve in the direction sought with a large enough effect; inconclusive = small, poorly fitted or top-dose-only effect, or another doubt; inactive = no such curve, though single readings can be large; an effect the other way counts as inactive or inconclusive.

One assay has as its system HEK293. Put plainly: Cytotoxic Profiling of Annotated Libraries Using Quantitative High-Throughput Screening (AID 1296008). Also: nearly all actives have a fitted effect of over 60% in size. Also: potency is read from the fitted curve at half-maximal effect. As to max response: % is scaled to controls: 0 for no effect and ±100 for the full control effect. Particulars: Five cell lines viability, CellTiter-Glo ATP luminescence, 48-72 h; max response: stronger effect = lower value. In short, it runs like this:
(§1)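 Cells exposed to compounds for 48 or 72 hr at 37 degrees Celsius. Viability read as ATP-coupled luminescence with CellTiter-Glo after 10 min at room temperature.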
On the technique in general: Cellular ATP, detected with luciferase, serves as a proxy for viable cell number.

Another assay relates to NIH3T3. Described as above. Particulars: Five cell lines viability, CellTiter-Glo ATP luminescence, 48-72 h; max response: stronger effect = lower value. Put shortly: as §1
Another assay concerns C33A. Put plainly: Primary qHTS to identify gynecologic anti-cancer compounds using libraries of approved drugs and bioactive compounds (AID 1345084). Also: nearly all actives have a fitted effect of over 55% in size. Also: potency is read from the fitted curve at half-maximal effect. Particulars: Gynecologic cancer cell panel viability, ATPlite luminescence, 48 h; series mostly up to 57.5 µM. Put shortly:
(§2)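 Cells, 1,000 per well, plated 16 h, then exposed 48 h at 37 C to compounds. Viability by ATPlite luminescence after 15 min at room temperature.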
A general note: Quantitative high-throughput screening tests each substance at several concentrations.

A further assay deals with CAOV3. The description is as above. Particulars: Gynecologic cancer cell panel viability, ATPlite luminescence, 48 h; series mostly up to 57.5 µM. Put shortly:
as §2

The subject of the next assay is CASKI. Described as above. Particulars: Gynecologic cancer cell panel viability, ATPlite luminescence, 48 h; series mostly up to 57.5 µM. Put shortly:
as §2

The next assay has as its system Es-2. Described as above. Particulars: Gynecologic cancer cell panel viability, ATPlite luminescence, 48 h; series mostly up to 57.5 µM. In short, it runs like this:
as §2

A further assay deals with HeLa. Described as above. Particulars: Gynecologic cancer cell panel viability, ATPlite luminescence, 48 h; series mostly up to 57.5 µM. Put shortly: as §2
The next assay has as its system Hek293T. The description is as above. Particulars: Gynecologic cancer cell panel viability, ATPlite luminescence, 48 h, control line for the selectivity index; series mostly up to 57.5 µM. Put shortly:
as §2

Another assay deals with JEG-3. The description is as above. Particulars: Gynecologic cancer cell panel viability, ATPlite luminescence, 48 h; series mostly up to 57.5 µM. In short, it runs like this: as §2
In another assay the test system is OV90. The assay is described as above. Particulars: Gynecologic cancer cell panel viability, ATPlite luminescence, 48 h; series mostly up to 57.5 µM. Put shortly:
as §2

A further assay concerns PA-1. The assay is described as above. Particulars: Gynecologic cancer cell panel viability, ATPlite luminescence, 48 h; series mostly up to 57.5 µM. In short, it runs like this: as §2
The test system of assay [1] is HaCat. Put plainly: Cytotoxic Profiling of Annotated Libraries Using Quantitative High-Throughput Screening (AID 1296008). Also: nearly all actives have a fitted effect of over 60% in size. Also: potency is read from the fitted curve at half-maximal effect. As to max response: % is scaled to controls: 0 for no effect and ±100 for the full control effect. Particulars: Five cell lines viability, CellTiter-Glo ATP luminescence, 48-72 h; max response: stronger effect = lower value. Put shortly:
as §1

For assay [2], the system named is HACAT. Put plainly: qHTS assay to identify novel small-molecules to repurpose for Merkel cell carcinoma treatment (AID 1296009). Also: nearly all actives have a fitted effect of over 60% in size. Particulars: MCC and control cell lines, CellTiter-Glo viability, 72 h; at 44.8 µM (top of the series) unless noted. Put shortly:
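Cells were incubated with compound for 72 hr at 37 degree celsius before CellTiter-Glo addition. Luminescence was normalized with no-cell wells as full cytotoxicity and DMSO as baseline.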

For `CC(C)(C)Oc1ccc(OCC2Cc3ccccc3CN2C(=O)c2cccc3ccccc23)cc1` (stereo not drawn), in the assay with HEK293, the Potency is 13 µM (active). Further, the max response in the assay on NIH3T3 is -2.51%. The Potency entry in the assay on C33A, in the assay with CAOV3, in the assay with CASKI, in the assay on Es-2, in the assay with HeLa and with Hek293T was “inactive” in each case. Further, the Potency result in the assay on JEG-3, with OV90 and in the assay with PA-1 was “inactive” in each case.
As for `C=C1CC2OC(=O)C(COC)C2C(OC(=O)/C(C)=C\C)CC2(C)OC1=CC2=O` (stereo not drawn), in the assay on HEK293, the Potency was 4.53 µM (active). Also, in the assay with HaCat [1], the max response was -10.4%. For the same compound, the Potency entry in the assay on CAOV3, with CASKI, in the assay on HeLa, in the assay with JEG-3 and in the assay with OV90 was “inactive” in each case.
With `c1ccc(-c2cnn3cc(-c4ccc(OCCN5CCOCC5)cc4)cnc23)cc1`, in the assay on HEK293, the Potency was 2.31 µM (active). In addition, the result in the assay on HaCat [1] and in the assay with HACAT [2] was inactive. The Potency result in the assay with CASKI, in the assay with HeLa and in the assay on JEG-3 was “inactive” throughout.
Consider `Cc1ccc(C)c(-c2cc(C(F)(F)F)nn2-c2ccc(S(N)(=O)=O)cc2)c1`, for which the Potency was 5.17 µM (active) with HEK293 and 31.6 µM (active) in the assay on HeLa. Further, in the assay on HaCat [1], the max response was 3.66%. In the assay on CASKI, the Potency entry is “inactive”.
`CCC1C(=O)N(C)c2cnc(Nc3ccc(C(=O)NC4CCN(C)CC4)cc3OC)nc2N1C1CCCC1` (stereo not drawn): in the assay on HEK293, the max response was -124%. In addition, the Potency in the assay on NIH3T3 was 7.31 µM (active); in the assay on C33A it was 20 µM (active); in the assay with CASKI it was 3.98 µM (active); in the assay on JEG-3, 28.2 µM (active); in the assay with PA-1, 1.78 µM (active).
Consider `Cc1sc2c(c1C)C(c1ccc(Cl)cc1)=N[C@@H](CC(=O)Nc1ccc(OCCOCCOCCOCCNc3cccc4c3C(=O)N(C3CCC(=O)NC3=O)C4=O)cc1)c1nnc(C)n1-2` (stereo partly drawn), for which the Potency with HEK293 is 0.0447 µM (active). The max response in the assay on NIH3T3 was -54%. For the same compound, the Potency entry with C33A and in the assay with Hek293T was “inactive” each time.
Turning to `NCC1CCN(c2nccc(-c3ccc4ccccc4c3)n2)CC1`, the Potency in the assay with HEK293 was 11.6 µM (active); in the assay on HaCat [1] it was 6.51 µM (active); in the assay on C33A, 28.2 µM (active); with CAOV3, 28.2 µM (active); in the assay with HeLa, 14.1 µM (active); in the assay with PA-1, 14.1 µM (active). In addition, the Potency result with Es-2, with JEG-3 and in the assay with OV90 was “inactive” throughout.
Regarding `COc1ccccc1S(=O)(=O)Nc1ccc2c(c1)CN(C)C(=O)N2`, in the assay on HEK293, the Potency is 6.51 µM (active). Also, the max response with HaCat [1] is 2.92%. Besides, the Potency entry in the assay on C33A, with CAOV3, in the assay with CASKI, in the assay with Hek293T, in the assay with JEG-3 and with OV90 was “inactive” in each case. Moreover, the Potency entry with PA-1 is “inactive”.
For `O=C(CN1C2=NCCN2c2ccccc21)c1ccc(-c2ccccc2)cc1`, the Potency in the assay with HEK293 is 18.4 µM (active); with HaCat [1], 16.4 µM (active). The Potency entry in the assay on C33A, in the assay on Es-2, in the assay on HeLa, with Hek293T, with JEG-3 and in the assay on PA-1 was “inactive” in each case.
In the case of `COC1CCN(c2cccc(-c3cc(NC(C)=O)nc(-n4nc(C)cc4C)n3)n2)CC1`, in the assay on HEK293, the Potency was 9.2 µM (active). Moreover, the max response in the assay with HaCat [1] is -6.53%. Also, the Potency entry in the assay on C33A, in the assay on CAOV3, with CASKI, with Es-2, in the assay on HeLa and in the assay with Hek293T was “inactive” each time. The Potency entry in the assay on JEG-3, in the assay on OV90 and in the assay on PA-1 was “inactive” throughout.
Take `Cc1cn(CCN2CCN(c3ccccc3-c3cc(C#N)cc(C(=O)NCCCN4CCCC4)c3)CC2)c2ccccc12`: the Potency is 14.8 µM (active) with HEK293 and 16.6 µM (active) in the assay with NIH3T3. Further, the Potency entry in the assay on C33A, in the assay with CASKI, with Es-2, in the assay with HeLa, with Hek293T and in the assay on JEG-3 was “inactive” throughout. For the same compound, the Potency entry in the assay on PA-1 was “inactive”.
As for `CN(C)CCN(Cc1ccccc1)C(=O)c1cc(-c2ccc(F)cc2)n2nc(C(C)(C)C)cc2n1`, the Potency in the assay on HEK293 is 14.6 µM (active). Further, the max response with HaCat [1] was -107%. For the same compound, the Potency result in the assay with C33A, with CASKI, in the assay on Es-2, in the assay with HeLa, in the assay with Hek293T and with JEG-3 was “inactive” each time.
In the case of `CC(C)NC(=O)COc1cccc(-c2nc(Nc3ccc4[nH]ncc4c3)c3ccccc3n2)c1`, the Potency in the assay on HEK293 was 5.8 µM (active); in the assay on CAOV3, 25.1 µM (active); in the assay with HeLa, 17.8 µM (active). In addition, in the assay on HaCat [1], the max response was -3.54%. The Potency result in the assay on JEG-3 and in the assay on OV90 was “inactive” each time.
